The values that follow come from ChEMBL document CHEMBL3988442, “University of Dundee, Small-Polar-MMV Screening Library” (2021).

Hit rate of the full screen: of about 69,000 compounds, about 420 (0.61%) showed an effect of 50% or more. The list comes from a sample in which strong results are over-represented; it also holds similar structures and randomly drawn compounds.

This experiment addresses T1, Histidine--tRNA ligase (Leishmania infantum) (UniProt A4I591).
T1 sequence (whole entry): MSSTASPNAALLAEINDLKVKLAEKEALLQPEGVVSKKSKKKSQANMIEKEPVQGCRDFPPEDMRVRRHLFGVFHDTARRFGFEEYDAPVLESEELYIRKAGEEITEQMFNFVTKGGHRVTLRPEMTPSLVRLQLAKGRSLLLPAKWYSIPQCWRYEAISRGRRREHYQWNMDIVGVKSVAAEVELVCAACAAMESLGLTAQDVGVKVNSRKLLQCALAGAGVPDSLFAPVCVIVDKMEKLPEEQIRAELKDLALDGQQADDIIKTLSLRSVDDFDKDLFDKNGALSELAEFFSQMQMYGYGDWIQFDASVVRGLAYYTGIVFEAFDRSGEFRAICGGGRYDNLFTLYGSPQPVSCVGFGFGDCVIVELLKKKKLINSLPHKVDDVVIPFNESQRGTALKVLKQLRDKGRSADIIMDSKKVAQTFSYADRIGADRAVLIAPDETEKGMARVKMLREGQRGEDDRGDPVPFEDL
Nature of the experiment: Leishmania infantum Histidine tRNA synthetase (LdHisRS). The class given is functional. More on the design: scale not given: in the data most compounds retested in dose-response had high values. The note with it: 30 µM.
Take `O=C(NCc1cccs1)[C@H]1CC[C@@H]2[C@@H](CCN2Cc2ccoc2)O1`: the Percent Effect turned out to be 12.5%.
In the case of `c1cncc(-c2ccc3c(c2)CCC32CCNCC2)c1`, the Percent Effect stood at 20%.
The figure for `O=C([C@@H]1COC[C@H]2CN(C3CCOCC3)C[C@H]21)N1CCOCC1` is 30.6%; for `COc1cccc(OCC(=O)Nc2cc(C)cnc2OC)c1` it is -3.17%.
The result for `O=C1NCC(C(=O)Nc2ccc(=O)n(Cc3ccccc3Cl)c2)N1` (configuration not stated) reads 92.8%; that for `O=C(Nc1ccc(CCN2CCSCC2)cc1)NC1CC1`, 16.4%; that for `CCn1cc(CNc2ccc3nccnc3c2)cn1`, 90.9%.
As for `CCS(=O)(=O)N1C[C@H]2CN(Cc3cccnc3)C(=O)[C@H]2C1`, the Percent Effect is 0%.
The result for `c1ccc2sc(N3CCN(c4ncnc5c4CCC5)CC3)nc2c1` reads 14.3%; that for `NC(=O)CS(=O)(=O)Cc1csc(-c2ccc(F)cc2)n1`, 16.9%; that for `Cc1nnc(NCCC(=O)NCc2ccccc2)c(C#N)c1C`, 31.5%.
The figure for `COc1cc(CC(=O)Nc2cccc(C(=O)N(C)C)n2)ccc1C` is 54%; for `CCn1nc2c(cc1=O)CN(Cc1nc3ccccc3c(=O)[nH]1)CC2` it is 25%; for `CN(C)C(=O)CN1CCCC1c1cccc(Cc2ccccc2F)n1` (configuration not stated) it is 55.7%.
The figure for `O=C(NCc1ccoc1)Nc1ccc(CN2CCOC2=O)cc1` is 2.88%; for `Cc1cc(CN2CCCC2)cc(Oc2ccc3c(c2)CC(CN)O3)c1` (configuration not stated) it is 12.5%; for `O=C(Nc1ccccc1Cl)N1CCN(CC2CC2)[C@@H]2CS(=O)(=O)C[C@@H]21` it is 8.2%.
Turning to `COC(=O)[C@@H](NC(=O)c1coc(COc2cccc(F)c2)n1)C(C)C`, the Percent Effect turned out to be 6.58%.
For the compound `CC1=C(C#N)C(=O)N(C)C(=O)/C1=C\C1=Cc2ccccc2OC1`, the Percent Effect stood at 92.1%.
`OC1CCN(Cc2c(-c3ccco3)[nH]c3ncccc23)CC1`: the Percent Effect came out at 30.4%.
Regarding `COc1cc(CCO)c(OC)c2c1OCO2`, the Percent Effect came to 51.7%.
The result for `CC(=O)c1ccc(C(=O)N2C[C@@H]3CC[C@H](C2)N(CC2CCC2)C3)s1` reads 19.2%; that for `COc1ccc2c(c1)ncn2C[C@]1(O)CCCN2CCCC[C@@H]21`, 4.2%; that for `CCc1ccccc1OCCN1CC[C@@]2(O)CCNC[C@H]2C1`, 15.8%.
With `CN1CC[C@@H]2[C@@H](CO[C@H]2CNC(=O)c2nccn2C)C1`, the Percent Effect is 16%.
The result for `O[C@@]1(CN2CCN(Cc3ccncc3)CC2)CCCN2CCCC[C@@H]21` reads 20%.
The figure for `COc1ccnc(N2C[C@@H]3CC[C@H](C2)N(CC2CCC2)C3=O)n1` is 19.4%.
The figure for `Cc1nnc(NCCc2coc(-c3ccc(F)cc3)n2)c(C#N)c1C` is 48.6%; for `COc1ccc(C(=O)N2CCN(c3cc(CCN)nc(C)n3)CC2)cc1` it is 50.4%.
For `COc1cccn(CC(=O)N2CCC3(CCNCC3)C2)c1=O`, the Percent Effect was 116%.
The result for `CC(C)NC(=O)N1CC[C@H]2N(C)CC[C@@]2(C(=O)Nc2cccnc2)CC1` reads 9.91%; that for `O=C(c1cscn1)N1C[C@H]2CCCC(OCc3cccnc3)[C@H]2C1` (some centres not stated), 17%.
